Bioassay records: PubChem, National Center for Advancing Translational Sciences (NCATS)
PINK1 expr mod = changes PINK1 expression. PINK1 immunofluorescence, high-content cytometry, 24 h. Potency, µM (titrated, usually from 76.6 µM), most hits filed as activators. actives 0.2% (n = 410,000). AID 624263; active means well fitted activation curve with a large enough effect; inconclusive means small, poorly fitted or top-dose-only effect; cell line not stated here; further: nearly all actives have a fitted effect of over 65% in size
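Readout is PINK1 immunofluorescence, quantified alongside mitochondrial, cell and nuclear markers by laser-scanning microplate cytometry. Cells from a stable line were exposed to compound titrations (5 concentrations) for 24 hours, with CCCP controls.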
Epigenetic reg = regulators of epigenetic silencing causing reporter derepression in mouse cells; murine LDR cells, GFP reporter derepression, 30 h; Potency, µM (series often up to 53.9 µM), most hits filed as activators; actives 0.2% (n = 280,000); AID 1865; further: nearly all actives have a fitted effect of over 60% in size
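Murine LDR cells carrying a silenced, genomically integrated CMV-driven GFP reporter were exposed to compound for 30 hours at 37 C. After PBS washes, GFP-positive cells (20–120 um objects) were counted by laser-scanning microplate cytometry.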
Nrf2 inh = Nrf2 pathway inhibition; A549 ARE-Fluc reporter, luciferase luminescence, 18-24 h; actives 2.1% (n = 360,000); Potency, µM (doses to about 46 µM), hits mostly inhibitors; further: nearly all actives have a fitted effect of over 60% in size
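A549 ARE_Fluc cells, 5000/well, 5% FBS OPTI-MEM; compounds in dose-response, 18-24 h at 37 °C/5% CO2; CellTiter-Fluor viability read (Ex 405/Em 525), then BugLite luciferase luminescence = Nrf2 activity.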
A549 tox = A549 cytotoxicity, counter-screen for Nrf2 inhibitors; AID 504648; A549 ARE-Fluc cells, CellTiter-Fluor viability, 18-24 h; actives 0.16% (n = 390,000); Potency, µM (series often up to 46 µM), actives largely listed as inhibitors
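Cytotoxicity counterscreen: CellTiter-Fluor fluorescence was measured in A549 ARE_Fluc cells after 18-24 h of compound exposure in a concentration series. The subsequent BugLite luminescent read reports ARE-luciferase activity.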
Nrf2 activator = activators of Nrf2 (ARE) signaling | Potency, µM (top dose mostly 46.1 µM), actives largely listed as activators | AREc32 ARE-luciferase reporter (MCF7-derived line), luminescence, 24 h | actives 0.31% (n = 410,000); further: nearly all actives have a fitted effect of over 65% in size
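Luminescent ARE reporter assay in AREc32_Fluc cells: overnight plating at 37 deg C, 24 hr compound incubation, Steady-Glo added, 30 min RT before reading.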
Of the large screens only hits and unclear results are named; the others gave an inactive call. Only some compounds are listed: those with a hit (about 2.4% of all), similar ones and a draw of the others. Unless noted, the call rests on the fitted dose curve; in most records, active means well fitted curve in the direction sought with a large enough effect; inconclusive means small, poorly fitted or top-dose-only effect, or another doubt; inactive means no such curve, though single readings can be large; an effect the other way counts as inactive or inconclusive.

Cc1c(NC(=O)/C(C#N)=C/c2ccc(-c3ccc(Cl)cc3)o2)c(=O)n(-c2ccccc2)n1C	Nrf2 inh inconclusive, A549 tox 23.1µM
O=C(C1CCCCC1)N1CCN(c2ccnc3cc(Cl)ccc23)CC1	Nrf2 inh 21µM
COc1ccccc1CNC(=O)c1cc2c(-c3ccc(Cl)cc3)nn(C)c2s1	Nrf2 inh inconclusive
O=C(NCC(=O)N1CCN(S(=O)(=O)c2ccc3c(c2)OCCO3)CC1)c1ccccc1Cl	Nrf2 inh 11.6µM (no result: Epigenetic reg)
Cc1cccc2c(N3CCCC3)nc(CNS(=O)(=O)c3ccccc3Cl)nc12	none (no result: Epigenetic reg, Nrf2 inh, A549 tox, Nrf2 activator)
C[C@]12c3[nH]c4cc(-c5ccco5)ccc4c3CCN1C(=O)[C@@H](CC(=O)NCC13CC4CC(CC(C4)C1)C3)C[C@@H]2C(=O)N1CCOCC1	Nrf2 inh 23µM, A549 tox inconclusive (no result: Epigenetic reg)
CCc1ccc2[nH]c(=O)c(CN(CCN(C)C)C(=O)Nc3ccccc3OC)cc2c1	none
Cc1cc2c(s1)c(/C=N/O)c(C(=O)NCc1ccccc1F)n2C	none (no result: PINK1 expr mod, Epigenetic reg, Nrf2 activator)
N#C/C(=C\c1c(N(Cc2ccccc2)Cc2ccccc2)nc2ccccn2c1=O)C(N)=O	none
COc1ccc(-c2nc3c(=O)n(C)c(=O)nc-3n(C)n2)cc1	Nrf2 inh 1.5µM, A549 tox 1.6µM (no result: Epigenetic reg, Nrf2 activator)
COc1cccc(C(=O)NCC2Cc3cccc(-c4nc(C)cnc4C)c3O2)c1OC (configuration not stated)	none (no result: Epigenetic reg, Nrf2 inh, A549 tox, Nrf2 activator)
COc1ccc(-n2ncc(C(=O)NCc3ccc4c(c3)OCO4)c2C2CCN(C(=O)OC(C)(C)C)CC2)cc1	Nrf2 inh 16.4µM
CC(=O)Oc1c(Cl)cc(Cl)cc1/C=C/c1ccc2ccccc2n1	PINK1 expr mod inconclusive, Nrf2 activator 13µM
COc1ccc(OC)c(Nc2ncnc3sccc23)c1	none (no result: Epigenetic reg)
O=c1c2ccccc2nc(-c2ccccc2O)n1Cc1ccccc1	none (no result: PINK1 expr mod, Epigenetic reg, Nrf2 activator)
COc1cccc2c1C(=O)c1c(O)c3c(c(O)c1C2=O)CC(O)(C(C)=O)CC3OC1CC(O)C(O)C(C)O1 (configuration not stated)	Nrf2 inh 10µM, A549 tox inconclusive (no result: Epigenetic reg)
Cc1ccc(C)n1-c1nccc(-c2cccs2)n1	Nrf2 inh inconclusive, A549 tox inconclusive, Nrf2 activator inconclusive
O=C(Nc1ccccc1)c1ccc(S(=O)(=O)NCC2CCCO2)cc1 (configuration not stated)	none
Brc1ccccc1-c1nnc(-c2cccnc2)o1	Nrf2 inh inconclusive, Nrf2 activator 15.8µM
CC12CCC(=O)C=C1CCC1C2C(O)CC2(C)C(c3csc(N)n3)CCC12 (configuration not stated)	Nrf2 inh 23µM (no result: Epigenetic reg)
C=C1c2ccccc2O[C@H](C(=O)OCC)[C@@H]1C1CCCCC1 (tested in a mixture with another compound)	none (no result: PINK1 expr mod, Nrf2 inh, A549 tox, Nrf2 activator)
O=c1c(Cl)c(Nc2cccc(Cl)c2)cnn1-c1nc2ccccc2s1	Nrf2 inh inconclusive
CCOC(=O)c1sc2nc(CC(=O)OC)nc(NCc3ccc(F)cc3)c2c1C	Nrf2 inh 10.3µM, A549 tox inconclusive
O=C(CN1CCOCC1)Nc1ccccc1Sc1ccc(Cl)cc1	Nrf2 inh 29µM
CCN1C(=O)c2cccc3c(NC(=O)c4ccccc4)ccc1c23	none
CCN(CC)/[N+]([O-])=N/OCOC(=O)C(C)c1ccc(CC(C)C)cc1 (configuration not stated)	none (no result: Epigenetic reg, Nrf2 inh, A549 tox, Nrf2 activator)
Cc1cccc(Cc2c(C)nc3c(C(=O)N4CCN(Cc5ccc6c(c5)OCO6)CC4)cnn3c2C)c1	PINK1 expr mod inconclusive, Epigenetic reg inconclusive, Nrf2 inh 18µM
Cc1nc2cccnc2n1-c1cccc(C(=O)N2CCN(c3ccc(Cl)cc3)CC2)c1	Nrf2 inh 18µM
Cc1cc(C)c(C#N)c(SCC(=O)c2cccs2)n1	Epigenetic reg inconclusive, Nrf2 activator inconclusive
O=C(N/N=C/c1cccc([N+](=O)[O-])c1)c1cccc2cc[nH]c12	Nrf2 activator inconclusive
CC1=C(c2ccc(C)cc2)S(=O)(=O)N(Cc2ccc(C(=O)Nc3ccc(C)c(F)c3)cc2)C1=O	none
O=C(Nc1cccnc1)c1cnn2c(C(F)F)cc(C3CC3)nc12	none (no result: Nrf2 inh)
CCC(c1nnnn1CS(=O)(=O)c1ccc(C)cc1)N1CCN(c2nc3ccccc3s2)CC1 (configuration not stated)	Nrf2 inh 8.2µM (no result: PINK1 expr mod)
Cc1cc(-c2ccnc(-n3ncc(C(=O)NCC4COCCO4)c3C3CC3)n2)c(C)s1 (configuration not stated)	none (no result: Epigenetic reg, Nrf2 inh, A549 tox, Nrf2 activator)
CCOC(=O)c1cnc(SCC(=O)Nc2sc(C)c(C)c2C#N)nc1N	Nrf2 inh 9.2µM, A549 tox inconclusive
COc1ccc(C(=O)OC2=C(C(=O)c3ccccc3)N(C)S(=O)(=O)c3ccccc32)cc1OC	none
COCCN(Cc1cc2cc3c(cc2nc1Cl)OCO3)C(=O)Nc1ccccc1OC	none (no result: PINK1 expr mod)
COc1cccc(CN2CC34CC(c5ccc(C(C)=O)cc5)C(CC3S2(=O)=O)O4)c1 (configuration not stated)	none (no result: PINK1 expr mod, Epigenetic reg, Nrf2 activator)
C=CCSc1ncc(-c2ccccc2)cn1	Nrf2 inh inconclusive
Cn1c(=O)c(/C=C/c2ccccc2)nc2ccccc21	Nrf2 inh inconclusive, Nrf2 activator 5.01µM
COc1ccc(OCCSc2nc3ccccc3c(=O)[nH]2)cc1	Nrf2 inh 4.1µM
CC(C)=CCC/C(C)=C/CNC(=O)C[C@H]1C[C@H](C(=O)N(C(C)C)C(C)C)[C@@]2(C)c3[nH]c4cc(-c5ccco5)ccc4c3CCN2C1=O	Nrf2 inh 23µM, A549 tox inconclusive (no result: Epigenetic reg)
O=C(Nc1ccc(-c2cc(C(F)(F)F)nn2-c2ccccc2)cc1)c1cccc(F)c1	PINK1 expr mod inconclusive, Nrf2 inh 13µM, A549 tox inconclusive
CC(C)N(C(=O)[C@H]1CC(CC(=O)NCc2ccco2)C(=O)N2CCc3c([nH]c4ccccc34)[C@]12C)C(C)C (some centres not stated)	none (no result: Epigenetic reg)
COc1cc(F)c(S(=O)(=O)N2CCN(S(=O)(=O)c3ccc(NC(C)=O)cc3)CC2)c(F)c1	none (no result: PINK1 expr mod, Epigenetic reg, Nrf2 activator)
COc1cc2[nH]c3c(N4CCN(c5ccccn5)CC4)ncnc3c2cc1OC	Nrf2 inh inconclusive
Cn1c(=O)n(C)c2cc(NS(=O)(=O)c3ccc(F)cc3)c(NCc3ccccc3)cc21	Nrf2 inh inconclusive, Nrf2 activator 13µM
O=C(CNC(=S)N(Cc1ccccc1)Cc1ccccc1F)NCc1ccc(Cl)cc1	Nrf2 inh 26µM, A549 tox inconclusive
Cc1nc(Nc2ccc(F)cc2)[nH]c(=O)c1CCC(C)C	PINK1 expr mod inconclusive, Nrf2 inh 14.6µM, A549 tox inconclusive
O=C(c1ccc(CSc2nc3ccncc3[nH]2)cc1)N1CCCCCC1	none
COc1ccccc1CNC(=O)c1ccc2nc3[nH]c4ccccc4c3nc2c1	Epigenetic reg inconclusive, Nrf2 inh 15µM, A549 tox inconclusive
CC(O)(COc1ccccc1)c1ccc2c(c1)CN(Cc1cccc3ncccc13)CCO2 (configuration not stated)	none (no result: Epigenetic reg, Nrf2 inh, A549 tox, Nrf2 activator)
